Screening results deposited in PubChem BioAssay by National Center for Advancing Translational Sciences (NCATS).
A selection: hits, their analogues and other compounds. The true share with any hit is near 7.1%.
MCF10A rerep: DNA re-replication induction in MCF 10a cells; MCF 10A DNA re-replication, Hoechst nuclear intensity, 48 h; actives 2.9% (n = 350,000); AID 624296; Potency, µM (top dose mostly 46.1 µM), for the others: at the highest dose activity, positive = re-replication, hits mostly activators; also: potency is read from the fitted curve at half-maximal effect; % of control where 0% means no effect; nearly all actives have a fitted effect of over 50% in size
ATXN2 expr inh: inhibitors of ATXN2 expression | HEK-293 ATXN2-luciferase reporter, luminescence, 24 h | Potency, µM (doses to about 57 µM), inactives show at the top dose activity change, negative = inhibition, most hits filed as inhibitors | actives 0.72% (n = 360,000) | AID 1745845; also: potency is read from the fitted curve at half-maximal effect; % is scaled to controls: 0 for no effect and ±100 for the full control effect; nearly all actives have a fitted effect of over 55% in size
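ATXN2-luciferase reporter cells (luciferase flanked by upstream and downstream ATXN2 gene portions) were treated 24 h at 37 °C with compounds at up to 57 uM. SteadyGlo luminescence gave expression; GF-AFC fluorescence gave viability.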
IL1B secr inh: inflammasome signaling inhibition, IL-1 beta readout; THP-1 LPS/ATP IL-1B secretion, AlphaLISA, 16 h; stronger effect = lower value; activity change, % at 57.5 µM; actives 4.7% (n = 360,000); AID 743279; in the data active = activity change below about -50%; inconclusive = mostly about -30% to -49%; also: % is scaled to controls: 0 for no effect and ±100 for the full control effect
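Secreted IL-1B measured by AlphaLISA bead assay after 16 h compound exposure of THP-1 cells; compounds (final up to 57.5 uM) added 1 h before LPS (250 ng/mL) and ATP (1.25 mM) stimulation; lower signal means less secretion.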
PINK1 expr mod: PINK1 expression modulation. PINK1 immunofluorescence, high-content cytometry, 24 h. Potency, µM (highest dose often 76.6 µM), for the others: at the highest dose activation (PINK1 increase), actives largely listed as activators. actives 0.2% (n = 410,000). AID 624263; active = well fitted activation curve with a large enough effect; inconclusive = small, poorly fitted or top-dose-only effect; cell line not stated here; also: potency is read from the fitted curve at half-maximal effect; % of control where 0% means no effect; nearly all actives have a fitted effect of over 65% in size
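Stable cell line, 250 cells/well, 12 h attachment; compounds pinned at 5 concentrations, 24 h; CCCP control. Fixed with nuclear dye, primary antibodies 12 h at 10 degrees C, secondary plus cell stain; laser-scanning cytometer read.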
SW480 rereplic: inducers of DNA re-replication in SW480 colon cancer cells. SW480 DNA re-replication, Hoechst DNA content imaging, 48 h. Potency, µM (series often up to 46.1 µM), for the others: at the highest dose re-replication activation, hits mostly activators. actives 1.8% (n = 340,000). AID 624297; also: potency is read from the fitted curve at half-maximal effect; % of control where 0% means no effect; nearly all actives have a fitted effect of over 55% in size
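Cells (250 per well) received 23 nL compound or DMSO by pin tool and were kept 48 hr at 37 C, 5% CO2. Nuclei were then stained with Hoechst for 40 min and scanned for DNA content.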
ATXN viability: viability counter-screen for ATXN expression inhibitors; actives 0.49% (n = 400,000); S2 cells (HEK-293 line with an ATXN2-luciferase reporter) viability, CellTiter-Fluor protease fluorescence, 24 h; Potency, µM (top dose mostly 56.7 µM), hits mostly cytotoxic; also: potency is read from the fitted curve at half-maximal effect; nearly all actives have a fitted effect of over 40% in size
Active calls of the source: *; i = inactive; u = inconclusive; x = no result given; ! = not active in a repeat; [ ] = another dose, or the depositor's remark. Unless noted, calls follow the shape of the dose curve; as a rule, active = well fitted curve in the direction sought with a large enough effect; inconclusive = small, poorly fitted or top-dose-only effect, or another doubt; inactive = no such curve, though single readings can be large; an effect the other way counts as inactive or inconclusive.

SMILES	MCF10A rerep	ATXN2 expr inh	IL1B secr inh	PINK1 expr mod	SW480 rereplic	ATXN viability
Cc1ccc(S(=O)(=O)c2cn(Cc3ccccc3)c3cc(N4CCCC4)c(F)cc3c2=O)cc1C	x	x	x	0%	x	x
Cn1cc(CN2CCCC(C(=O)Nc3cccc(-c4cc5ccccc5[nH]4)c3)C2)cn1 (configuration not stated)	u	-38%	-92*	2%	u	i
Cc1ccc(-n2ncc3c(NCCc4ccccc4)ncnc32)cc1C	x	1%	x	0%	x	u
Cc1ccc(CN(Cc2ccc(C)o2)C(=S)NCC(=O)O)cc1	-5%	-2%	0	0%	-6%	i
COc1cccc(C(=O)N2CCc3cc(OC)c(OC)cc3C2COc2ccc3c(C)cc(=O)oc3c2)c1 (configuration not stated)	x	-4%	x	0%	x	u
CC(C)OC(=O)c1cc(NC(=S)Nc2ccc([N+](=O)[O-])cc2)cc(C(=O)OC(C)C)c1	u	u	-101*	14µM*	u	x
Cc1ccc(C(=O)c2coc3c2C(=O)C(=O)c2ccccc2-3)cc1	-3%	u	0	12%[38.3 µM]	-3%	x
Cc1ccc(S(=O)(=O)N(CC(=O)N2CCc3ccccc3C2)c2ccc(C)c(C)c2)cc1	x	-30%	x	2%	x	u
CC(=O)c1c(C)[nH]c(C(=O)Nc2nc(-c3ccc(-c4ccccc4)cc3)cs2)c1C	3.3µM*	u	u	u	5%	i
COc1ccc(N2CCN(Cc3nc(N)nc(Nc4ccc(C)c(Cl)c4)n3)CC2)cc1	u	0%	-28	5%[38.3 µM]	u	u
O=C(Nc1cc(C(F)(F)F)ccc1-n1cncn1)c1ccc([N+](=O)[O-])o1	u	u	-94*	16%	9.2µM*	u
COc1ccc(OC)c(CNC(=O)CCc2c(C)nc3c(c2C)c(=O)n(C)c(=O)n3C)c1	x	4%	x	2%	x	i
CCN(CC)CCN(C(=O)c1ccc2c(c1)OCCO2)c1nc2c(Cl)cccc2s1	0%	-26%	-66*	19%	-1%	i
CCC(=O)N1CCCC1(C)C(=O)Nc1ccc(C)c(C)c1 (configuration not stated)	x	11%	189	1%	x	i
CCO[C@@H]1OC(C(=O)NCc2nc3ccccc3[nH]2)=C[C@H](c2csc3ccccc23)[C@H]1CCCO	26%	u	-56*	2%	19%	u
O=c1[nH]c2ccccc2nc1-c1c[nH]c2ccccc12	25%	3%	-22	16%	0.73µM*	x
Cc1c(C(=O)NCC(C)(C)CN(C)C)cnn1-c1nccc(-c2ccccc2F)n1	x	x	x	1%	x	i
O=C(COCc1cc(-c2cccs2)on1)Nc1cccc(Cl)c1Cl	x	x	x	2%	x	x
CCC(=O)N1CCc2cc(S(=O)(=O)NC(Cc3ccccc3)C(=O)Nc3ccc(Cl)cc3)ccc21 (configuration not stated)	x	-8%	x	2%	x	i
COC(=O)c1ccc(CNC(=O)COC(=O)/C=C/c2ccc(O)c(OC)c2)cc1	6%	3%	-68*	0%	-5%	i
COc1ccccc1NC(=O)C1=C(C)Nc2c(C(=O)Nc3ccc(F)cc3)cnn2C1c1ccc(Cl)cc1 (configuration not stated)	x	x	x	24%	x	x
O=C(NCc1cccc(F)c1)c1ccc2nc(N3CCCCC3)sc2c1	x	30%	x	7%	x	i
COc1ccccc1CCNC(=O)C(=O)NCC1OCCN1S(=O)(=O)c1ccc(Br)cc1 (configuration not stated)	u	-3%	8	-2%	7%	i
COc1ccc(Nc2c3ccccc3nc3ccccc23)cc1	-2%	u	-98*	-2%	23µM*	i
O=C(C1=NNCC1c1ccccc1)C1OC1c1ccccc1 (configuration not stated)	u	49%	-89*	-1%	-38%	i
SMILES	MCF10A rerep	ATXN2 expr inh	IL1B secr inh	PINK1 expr mod	SW480 rereplic	ATXN viability
O=C(O)Cn1cnnn1	x	3%	x	x	x	i
CCOC(=O)c1c(N)n(-c2cc(C)cc(C)c2)c2nc3ccccc3nc12	x	7%	x	-2%	x	i
N#Cc1cc(C(=O)c2ccccc2OCC(=O)Nc2ccccc2Cl)cn(C2CCCCC2)c1=O	7%	-11%	-5	0%	10%	i
Cc1cccc(N(C(=O)CNC(=O)c2cccs2)C(C(=O)NC2CCCC2)c2cccnc2)c1 (configuration not stated)	3%	0%	6	1%[38.3 µM]	-3%	i
COc1ccc(NC(=O)Cc2csc(COc3cccc(C)c3)n2)cc1OC	x	-28%	x	0%	x	i
CC(=O)O[C@H]1C(=O)[C@@]2(C)C([C@H](OC(=O)c3ccccc3)[C@]3(O)C[C@H](OC(=O)[C@H](O)[C@@H](NC(=O)c4ccccc4)c4ccccc4)C(C)=C1C3(C)C)[C@]1(OC(C)=O)CO[C@@H]1C[C@H]2O (some centres not stated)	u	-25%	17	6%	2.1µM*	u
COc1ccccc1N1CCN(C(=O)c2cc(-c3ccc(C)c(F)c3)on2)CC1	x	x	x	0%	x	x
COc1cccc(Nc2nc(C(N)c3ccccc3)cs2)n1 (configuration not stated)	x	-27%	-71*	12%	x	i
COc1ccccc1CNC(=O)COC(=O)c1ccccc1-c1ccccc1	0%	-7%	-83*	0%	0%	i
Cc1ccc(-c2nc3cnccn3c2Nc2c(C)cccc2C)o1	21µM*	-32%	13	1%	u	x
Cc1ccc(NC(=S)NC2CCN(Cc3ccccc3)CC2)c(C)c1	3%	2%	-57*	2%	2%	i
Cc1ccc2c(c1)C1CN(C)CCC1N2C(=O)COc1ccc(N(C)C(=O)C(C)(C)C)cc1 (configuration not stated)	16%	-17%	-76*	-1%	-1%	i
O=C(N/N=C/C(Br)=C/c1ccccc1)c1cc(-c2ccco2)[nH]n1	7.3µM*	-24%	-68*	2%	19%	i
Cc1ccc(Cl)c(OCC(=O)Nc2cc(S(=O)(=O)N3CCOCC3)ccc2N2CCCC2)c1	9%	3%	-59*	3%	15%	i
COc1cccc(C(O)c2nc(-c3cncnc3)cs2)c1 (configuration not stated)	x	17%	-18	0%	x	i
CCCN(CCC)CC(O)Cn1cc(/C=C/C(=O)c2cccs2)c2ccccc21 (configuration not stated)	u	-5%	-104*	-2%	16µM*	i
COc1ccc(OC)c(CNC(=O)C2CCN(c3nc4ccccc4nc3C(F)(F)F)CC2)c1	x	0%	x	1%	x	i
CC(=O)n1cc(N(C(=O)CCl)c2ccc([N+](=O)[O-])cc2)c2ccccc21	u	u	-101*	-1%	16µM*	28µM*
O=C(COC(=O)c1ccc(Cl)nc1)NCCc1ccc(F)cc1	-5%	-3%	-8	-2%	-7%	i
N#Cc1ccc(-c2csc(NC3=NCCCCC3)n2)cc1	u	-26%	-26	0%	9%	i
c1ccc(-c2nc3ccccc3[nH]2)cc1	-5%	45%	-23	1%	104%	i
Cc1ccc(NC(=O)CSc2nc3ccccc3c(=O)n2CCCN2CCCCC2)cc1C	15µM*	u	0	-5%	u	x
